# Source: PubChem BioAssay (NCI)
# About 83,000 compounds went through this panel and 20% of them were active in at least one assay; those are over-represented in the sample as a whole.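 Interpretation: 100, growth as untreated; towards 0, rising growth inhibition; 0, no net growth; 0 to -100, cell death. Compounds scoring below 10 were considered active.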 A number with no mark means an inactive call. Active and inactive are the calls of the source.
# Tested on: HL-60(TB) leukemia
# Assay: NCI-60 one-dose screen, 48 h (100 = growth as untreated, 0 = no growth, -100 = all killed)
# Settings: 10 µM unless noted
row,Structure (SMILES),growth
1,CCOc1cc2ncc(C#N)c(Nc3ccc(F)c(Cl)c3)c2cc1NC(=O)/C=C/CN(C)C,-52.6% (active)
2,c1ccc2[nH]c(SSc3nc4ncncc4[nH]3)nc2c1,17.1%
3,COc1ccc(N2CCN(c3nc(-c4cc(OC)c(OC)c(OC)c4)nc4ccccc34)CC2)cc1,44.4%
4,C[C@H](c1nc2ccc(C#N)cc2[nH]1)[C@H]1CC[C@H]2[C@@H]3CCC4=CC(=O)CC[C@]4(C)[C@H]3CC[C@]12C,56.3%
5,CC(=O)/C=C/c1cc2cc(Cl)ccc2[nH]c1=O,54.5%
6,O=C1C(Cl)=C(Nc2ccccc2)C(=O)C(Cl)=C1Nc1ccccc1,122%
7,Nc1nsc(C(=O)c2ccc(O)cc2)n1,92.4%
8,O=C1Cc2cc(O)ccc2O1,100%
9,O=[N+]([O-])/C(=C/C=C/c1ccccc1)c1ccccc1,-2.71% (active)
10,COc1cc2nc(Nc3cccc(NC(C)=O)c3)nc(N)c2cc1OC,102%
11,Cc1ccc(CNc2c3ccccc3nc3cc(NC(=O)CCN4CCCC4)ccc23)cc1,-64.3% (active)
12,COc1cc(/C=C2\CN(S(=O)(=O)c3ccc(C)cc3)C/C(=C\c3cc(CN4CCOCC4)c(O)c(OC)c3)C2=O)cc(CN2CCOCC2)c1O,-15.5% (active)
13,Cn1c(=O)c2c(ncn2CCC(=O)Nc2ccc(F)cc2)n(C)c1=O,94.1%
14,CC(NC(=O)CCl)c1ccccc1 (stereo not given),83.4%
15,COc1ccc(-c2cc(=O)n(-c3nc4ccccc4[nH]3)[nH]2)cc1OC,35.4%
16,O=C(CCCCCn1c2ccccc2c2c3c(c4c5ccccc5[nH]c4c21)C(=O)N(O)C3=O)N1CCOCC1,44.6%
17,O=C1C(Cl)=C(Nc2cccc3cc4ccccc4nc23)C(=O)c2ccccc21,47.8%
18,CN(C)C(=O)c1ccc(SC(=S)NCc2ccccc2)cc1,-32% [100 µM] (active)
19,O=C(N/N=C/c1ccc(O)cc1O)c1cccc(Nc2ccnc(C(F)(F)F)c2)c1,8.21% (active)
20,CCN(CC)CC[n+]1cc2cc(OC)c(OC)cc2c2ccc3cc4c(cc3c21)OCO4,-33.5% (active)

row,Structure (SMILES),growth
1,CCn1c(Sc2nnc(NC(=O)CSC(=S)N3CCCCC3)s2)nc2c1c(=O)n(C)c(=O)n2C,95%
2,Cn1cc(-c2noc(-c3cn(C)c4ncc(F)cc34)n2)c2cc(Cl)ccc21,82.6%
3,CC(C)N=C1CCCC1C(=S)SSC(=S)C1CCCC1=NC(C)C (stereo not given),75.8%
4,CCCn1nc(C(=O)N2CCCCC2)c2c1CCC(N1CCC(c3ccncc3)CC1)C2 (stereo not given),96.6%
5,COc1ccc(/C=C(\c2cc(OC)c(OC)c(OC)c2)c2nnc(-c3cccs3)o2)cc1,92%
6,C=CCSSc1ncnc2c1ncn2C1OC(CO)C(O)C1O (stereo not given),21.5%
7,O=c1oc2c(C(F)(F)F)cccc2cc1-c1csc(Nc2ccc(OCCF)cc2)n1,-1.08% (active)
8,COc1cc(C2CC(c3ccc(C)cc3)=NN2C(C)=O)ccc1Oc1ccnc2cc(Cl)ccc12 (stereo not given),100%
9,O=C(Nc1cccc(-n2cc(-c3ccncc3)c(-c3cc(O)cc(Cl)c3)n2)c1)Nc1ccc(Cl)c(Cl)c1,-23.4% (active)
10,CC(C)OC(=O)Nc1ccc(-c2nc(-c3cccc(OCCN4CCOCC4)c3)c(-c3ccnc(Br)c3)[nH]2)cc1,-47.7% (active)
11,CC(C)=NNC(N)=S,84.7%
12,CCN(CC)CC(C)Nc1ccc([N+](=O)[O-])c2sc3ccccc3c(=O)c12 (stereo not given),-26.2% (active)
13,CC(=O)[C@H]1CC[C@H]2[C@@H]3CC[C@H]4CC=CC[C@]4(C)[C@H]3CC[C@]12C,69%
14,O=C1C(=O)c2cccnc2-c2ncccc21,-21% (active)
15,Cc1ccc(C(=O)COc2cccc(/C=C3\Oc4ccccc4C3=O)c2)cc1,78.7%
16,Clc1ccccc1N=Cc1ccc2c(c1)OCO2,94.6%
17,Cc1ccc2oc(=O)cc(/C(=C3/C=CC=N3)c3ccc[nH]3)c2c1,-13.6% (active)
18,CCn1c2ccc(O)cc2c2c(C)c3c[n+](C)ccc3c(C)c21,95.5%
19,CC[C@@]12C=CCN3CC[C@]4(c5cc(NC(=O)COc6cc(OCC(=O)Nc7cc8c(cc7OC)N(C)[C@H]7[C@@](O)(C(=O)OC)[C@H](OC(C)=O)[C@]9(CC)C=CCN%10CC[C@]87[C@@H]%109)cc7oc(-c8ccccc8)cc(=O)c67)c(OC)cc5N(C)[C@@H]4[C@](O)(C(=O)OC)[C@H]1OC(C)=O)[C@H]32,88.2%
20,O=S(=O)(c1ccc(NC(=S)NCc2cccnc2)cc1)N1CCCCC1,64.9%
